Results published in PubChem BioAssay (NCATS).
Inconclusive results are not listed. Calls of active or inactive are those of the source. Calls come from the whole dose curve; as a rule, active = well fitted cell-killing curve with a large enough effect; inconclusive = small, poorly fitted or top-dose-only effect; inactive = flat fitted curve, though single readings scatter.

Experiment: qHTS of pediatric cancer cell lines to identify multiple opportunities for drug repurposing: Primary screen for DAOY cells (AID 1347090); note: nearly all actives have a fitted effect of over 55% in size
Settings: DAOY medulloblastoma viability, CellTiter-Glo luminescence, 48 h; series mostly up to 46 µM; activity change, negative = cytotoxic: at the top concentration
From the text: Drug repurposing or repositioning has been offered as a strategy for drug development in oncology programs. This approach has special potential for childhood cancers and other rare or orphan diseases, where the expected return on new drug development has been a disincentive to pharmaceuticals.
In this project we exploit the poly-pharmacology of drugs to discover new indications via phenotypic screening of a panel of 19 well-characterized cell lines derived from solid tumors seen in children and adolescents. The goal is to identify approved drugs with previously unrecognized anticancer properties that has the potential to reveal new mechanisms and biological processes involved in carcinogenesis or drug resistance. We employed a titration-based paradigm (quantitative high-throughput screening or qHTS), where all compounds were tested at multiple concentrations for their effect on cell viability. Concentration-response curves (CRCs) were derived directly from the primary screen, and both potency and efficacy values were used to identify compounds with robust bioactivity profiles. We screened the NIH Chemical Genomics Center (NCGC) Pharmaceutical Collection (NPC) and Mechanism Interrogation Plate (MIPE) small molecule collections of approved and investigational compounds against these cell lines; and measured metabolically active cells after 48 hours of compound treatment as a proxy for cell viability.
Assay Submitter: Nathalia J. Martinez, National Center for Advancing Translational Sciences, National Institutes of Health, Rockville, MD, USA; email: natalia.martinez@nih.gov
[1] Shen, M et al. Quantitative high-throughput phenotypic screening of pediatric cancer cell lines identifies multiple opportunities for drug repurposing. Oncotarget 2017 Dec 19;9(4):4758-4772. PMID 29435139.
The cells were obtained from University of North Carolina (UNC), Pediatric Preclinical Testing Program (PPT), and Coriell Institute (CI).
qHTS cell viability assay:
Cells were assayed in growth media at a density of 500-1,000 cells/well. Five microliters of cells were dispensed into 1,536-well, white, solid-bottom, TC-treated plates (Greiner Bio One) using a multidrop dispenser and incubated at 37 degrees C, 5% CO2, under a humidified atmosphere for 5 hours. Twenty-three nanoliters of compounds and controls (neutral control DMSO or positive control bortezomib at final concentration of 2.3 µM) were subsequently transferred by Kalypsys pintool. For primary screens, the MIPE collection was tested at 11-point dilutions (final concentrations range from 0.78 nM to 46 µM) and the NPC collection at 8-point dilutions (final concentrations range from 0.59 nM to 46 µM). Compounds tested in follow-up screens were assayed at 11-point dilutions. Cells were incubated for 48 hours, followed by addition of 3 uL of CellTiter-Glo (Promega). After a 15 min incubation at room temperature, samples were analyzed for luminescence intensity using a ViewLux High-throughput CCD imager equipped with clear filters.
Potency is the fitted concentration of half-maximal effect.

SMILES	Potency	activity change, negative = cytotoxic
O=C(Cc1ccc(-c2ccc(OCCN3CCOCC3)cc2)cn1)NCc1ccccc1	0.0372 µM (active)	
CCn1cc(-c2ccnc3[nH]c(-c4cccc(CN(C)C)c4)cc23)c(-c2ccc(NC(=O)N(C)C)cc2)n1	5.9 µM (active)	
Cn1c2cc(S(C)=O)sc2c2cnn(Cc3cccc(N)c3)c(=O)c21 (stereo not given)		-9.36% (inactive)
O=C(O)CO.[NH2-].[NH2-].[Pt+2]		0.117% (inactive)
Cn1c(CNc2ccc(C(=N)N)cc2)nc2cc(C(=O)N(CCC(=O)O)c3ccccn3)ccc21		2.63% [at 16.1 µM] (inactive)
COc1ccc2c(c1)CC[C@@H](CN(C)CC(=O)O)[C@H]2c1ccccc1	2.96 µM (active)	
O=c1[nH]c(=O)n(C2CCCO2)cc1F (stereo not given)		0.325% [at 92.7 µM] (inactive)
Nc1ncnc2c1c(-c1cnc3[nH]ccc3c1)nn2C1CCCC1	3.72 µM (active)	
Cc1cc(Nc2cc(CN3CCOCC3)c3nc(C)c(Cc4ccc(Cl)cc4F)n3n2)n[nH]1	23.5 µM (active)	
Cc1ccc(C(=O)Nc2ccc(CN3CCN(C)CC3)c(C(F)(F)F)c2)cc1C#Cc1cnc2cccnn12	18.7 µM (active)	
CCc1c2c(nc3ccc(O)cc13)-c1cc3c(c(=O)n1C2)COC(=O)[C@]3(O)CC	0.0296 µM (active)	
CC(=O)SC[C@@H](C)C(=O)N1CCC[C@H]1C(=O)N[C@@H](Cc1ccccc1)C(=O)O		5.38% (inactive)
CN(C)CCCN=c1c2ccccc2n(C)c2[nH]c(=O)n(C)c(=O)c12	23.5 µM (active)	
CNC(=O)c1nn(C)c2c1C(C)(C)Cc1cnc(Nc3ccc(N4CCN(C)CC4)cc3)nc1-2	11.8 µM (active)	
CCCCN1CCC(CNC(=O)c2c3n(c4ccccc24)CCCO3)CC1	1.87 µM (active)	
COc1cc(=C2C=c3ccccc3=N2)[nH]c1=Cc1[nH]c(C)cc1C	14.8 µM (active)	
CN(C)Cc1c(C(=O)NCCOc2ccc(C(=O)NO)cc2)oc2ccccc12	3.72 µM (active)	
CN1CCN(Cc2ccc(NC(=O)Nc3ccc(Oc4cc(NC(=O)C5CC5)ncn4)cc3)cc2C(F)(F)F)CC1	0.59 µM (active)	
CC(=O)OCC(=O)[C@@]1(O)[C@H](C)C[C@H]2[C@@H]3C=C(C)C4=Cc5c(cnn5-c5ccccc5)C[C@]4(C)[C@@H]3[C@@H](O)C[C@@]21C	11.8 µM (active)	
Cc1ccc(C(N)=O)cc1Nc1nccc(-c2cn(C(C)C)c3cnccc23)n1	11.8 µM (active)	

SMILES	Potency	activity change, negative = cytotoxic
Clc1cccc(-n2nnnc2NCc2ccccc2Oc2ccccn2)c1Cl		-13.3% (inactive)
CC(C)c1cc(C(=O)N2Cc3ccc(CN4CCN(C)CC4)cc3C2)c(O)cc1O	0.935 µM (active)	
CC1(C)CCC(c2ccc(Cl)cc2)=C(CN2CCN(c3ccc(C(=O)NS(=O)(=O)c4ccc(N[C@H](CCN5CCOCC5)CSc5ccccc5)c(S(=O)(=O)C(F)(F)F)c4)cc3)CC2)C1	7.43 µM (active)	
C=CC(=O)N1CCC[C@@H](n2nc(-c3ccc(Oc4ccccc4)cc3)c3c(N)ncnc32)C1	23.5 µM (active)	
COc1cc(C)c(Sc2cnc(NC(=O)c3ccc(CNC(C)C(C)C)cc3)s2)cc1C(=O)N1CCN(C(C)=O)CC1 (stereo not given)	14.8 µM (active)	
O=C(O)c1ccc2cc(-c3ccc(O)c(C45CC6CC(CC(C6)C4)C5)c3)ccc2c1	0.469 µM (active)	
O=C(NCCCNc1nc(Nc2cccc(NC(=O)N3CCCC3)c2)ncc1I)c1cccs1	14.8 µM (active)	
C[C@@]12O[C@@H](C[C@]1(O)CO)n1c3ccccc3c3c4c(c5c6ccccc6n2c5c31)CNC4=O	4.69 µM (active)	
C=C1C(=CC=C2CCCC3(C)[C@@H]([C@H](C)C=CC=CC(O)(CC)CC)CC[C@@H]23)C[C@@H](O)C[C@@H]1O (stereo not given in full)	23.5 µM (active)	
CCC1=C[C@@H]2CN(C1)Cc1c([nH]c3ccccc13)[C@@](C(=O)OC)(c1cc3c(cc1OC)N(C)[C@@H]1[C@@](O)(C(=O)OC)[C@H](OC(C)=O)[C@]4(CC)C=CCN5CC[C@]31[C@@H]54)C2	0.187 µM (active)	
CCNC(=O)Nc1ccc2ncc(Nc3ccc(C)cc3)nc2n1	0.0372 µM (active)	
COCCn1c2c([n+](Cc3cnccn3)c1C)C(=O)c1ccccc1C2=O	0.0118 µM (active)	
Cc1ccc(S(=O)(=O)Nc2cc(Cl)ccc2C(=O)Nc2nc(-c3ccccc3)cs2)cc1	11.8 µM (active)	
CCc1cc2c(cc1N1CCC(N3CCOCC3)CC1)C(C)(C)c1[nH]c3cc(C#N)ccc3c1C2=O		-9.43% (inactive)
Nc1nccc(Oc2ccc(NC(=O)c3c[nH]cc(-c4ccc(F)cc4)c3=O)cc2F)c1Cl	14.8 µM (active)	
CCn1nnc2c(N3CCOCC3)nc(-c3ccc(NC(=O)Nc4ccc(C(=O)N5CCN(C)CC5)cc4)cc3)nc21	0.235 µM (active)	
COc1cc2c(cc1-c1c(C)noc1C)ncc1[nH]c(=O)n([C@H](C)c3ccccn3)c12	18.7 µM (active)	
COc1cc2nccc(Oc3ccc(NC(=O)C4(C(=O)Nc5ccc(F)cc5)CC4)cc3)c2cc1OC	14.8 µM (active)	
OCc1ccc(-c2ccc(-c3ccc(CO)s3)o2)s1	9.35 µM (active)	
c1nc2nc(Nc3ccc(N4CCOCC4)cc3)nc(NC3CCCCC3)c2[nH]1	18.7 µM (active)	
